IP6K1 inh – blocks human inositol hexakisphosphate kinase 1; IP6K1 kinase, ADP-Glo luminescence, 2 h; stronger effect = lower value; Q92551; activity change, % (series mostly up to about 58 µM); AID 1645851; actives 0.81% (n = 140,000); in the data active = activity change below about -25%
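ADP-Glo luminescence measures ADP made by human IP6K1 during a 2 h RT reaction with ATP/IP6 (mix at 1.3 mM/130 uM); top library doses 57.5 and 19.1 uM final.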
SNCA expr inh – SNCA gene expression inhibition | HEK-293 SNCA-luciferase knock-in, luminescence, 24 h | Potency, µM (doses to about 57.2 µM), actives largely listed as inhibitors | actives 0.17% (n = 140,000); note: nearly all actives have a fitted effect of over 45% in size
FLuc inh – inhibitors of firefly (Photinus pyralis) luciferase; purified P. pyralis luciferase, luminescence, biochemical; Potency, µM (series often up to 115 µM), most hits filed as inhibitors; actives 2.5% (n = 76,000); note: nearly all actives have a fitted effect of over 65% in size
Target sequence (P08659 whole entry, looked up): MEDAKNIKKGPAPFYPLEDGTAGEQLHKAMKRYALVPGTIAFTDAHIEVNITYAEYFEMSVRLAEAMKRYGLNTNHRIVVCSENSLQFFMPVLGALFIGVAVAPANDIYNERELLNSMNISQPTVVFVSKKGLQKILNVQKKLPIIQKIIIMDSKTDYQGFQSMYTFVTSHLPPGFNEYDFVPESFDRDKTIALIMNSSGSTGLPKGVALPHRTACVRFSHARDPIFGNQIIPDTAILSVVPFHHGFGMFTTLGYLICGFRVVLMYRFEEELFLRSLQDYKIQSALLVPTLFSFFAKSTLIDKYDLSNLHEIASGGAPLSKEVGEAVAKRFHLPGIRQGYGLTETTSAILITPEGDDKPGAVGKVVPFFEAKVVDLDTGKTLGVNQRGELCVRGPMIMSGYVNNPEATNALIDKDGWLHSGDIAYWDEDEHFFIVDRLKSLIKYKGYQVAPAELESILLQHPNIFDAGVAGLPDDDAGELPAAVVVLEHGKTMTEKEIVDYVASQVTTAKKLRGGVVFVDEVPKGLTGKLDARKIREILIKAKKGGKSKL
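FLuc 10nM, D-luciferin 10uM, ATP 10uM, Mg acetate 10mM, Tris acetate pH 7.5, Tween/BSA; cpd qHTS; enzyme added last; CCD luminescence.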
HEK293 tox – HEK 293 cell cytotoxicity; Potency, µM (titrated, usually from 115 µM), most hits filed as inhibitors; HEK 293 viability, ATP luminescence (CellTiter-Glo), 48-72 h; AID 1345083; actives 6.6% (n = 94,000); note: nearly all actives have a fitted effect of over 60% in size
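Read-out: CellTiter-Glo ATP luminescence. Cells: HEK 293, 250 cells/well. Exposure: 48 or 72 hr, 37 degree Celsius.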
HEK293 viab – reduces viability of HEK-293 SNCA reporter cells. HEK-293-SNCA-luc viability, GF-AFC fluorescence, 24 h. Potency, µM (series often up to 57.1 µM), most hits filed as cytotoxic. actives 0.12% (n = 150,000). AID 1671193; note: nearly all actives have a fitted effect of over 30% in size
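Cytotoxicity counterscreen: after 24 h compound treatment of genome-edited SNCA-luciferase HEK-293 cells, live-cell protease substrate GF-AFC read by fluorescence after 30 min; activity scaled between DMSO (0%) and medium-only (-100%), curves Hill-fitted.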
NIH3T3 tox – cytotoxic compounds in NIH 3T3 cells; actives 4.3% (n = 94,000); Potency, µM (highest dose often 96.7 µM), most hits filed as inhibitors; NIH 3T3 viability, CellTiter-Glo ATP luminescence, 48-72 h; AID 1345082; note: nearly all actives have a fitted effect of over 55% in size
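Mouse fibroblast NIH 3T3 cells, 400 per well, received compound via pintool and were incubated for 48 or 72 hr prior to CellTiter-Glo ATP luminescence measurement.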
Large screens that a line does not name were inactive; ! = repeats disagree. Sampled rows, rich in hits. Any-hit rate of the full collection: about 7.3%. Unless noted, calls come from the whole dose curve; as a rule, active = well fitted curve in the direction sought with a large enough effect; inconclusive = small, poorly fitted or top-dose-only effect, or another doubt; inactive = no such curve, though single readings can be large; an effect the other way counts as inactive or inconclusive.

OC(c1nc(Nc2cccc(Cl)c2)n[nH]1)C1CC1 (configuration not stated)	FLuc inh 45µM, NIH3T3 tox inconclusive
COc1ccc(CCC(=O)N2CCC(Oc3ccc(-c4noc(C)n4)cc3)C2)cc1 (configuration not stated)	FLuc inh 40µM, HEK293 tox inconclusive
O=C(NC1CC1)c1nc(-c2cccc(C(F)(F)F)c2)c2cnccn12	HEK293 tox 79µM
O=C(c1ccccc1)N1CCN(C(=O)c2nnn3c2COC(c2ccccc2)C3)CC1 (configuration not stated)	none
O=C1Cc2c(-c3ccccc3)n[nH]c2CN1CC1CCOCC1	SNCA expr inh inconclusive, NIH3T3 tox 50µM
CN(C)c1cccc(C(=O)N2CCC3(CC2)NC(=O)N(c2cccc(F)c2)N3)c1	HEK293 tox inconclusive, NIH3T3 tox inconclusive
CCCS(=O)(=O)N1CCC(Oc2ccc(-c3noc(C(C)C)n3)cc2)C1 (configuration not stated)	FLuc inh inconclusive, HEK293 tox inconclusive, NIH3T3 tox inconclusive
COc1ncccc1-c1cc(C(=O)NCc2c(C)cc(C)[nH]c2=O)c2c(c1)N(C(C)C)CCO2	HEK293 tox inconclusive, NIH3T3 tox inconclusive
O=C(Cc1cccc(Cl)c1)N1CCC2(CC1)CCN(Cc1cccs1)c1ccccc1O2	HEK293 tox 25µM, HEK293 viab inconclusive, NIH3T3 tox inconclusive
O=C(NCc1ccccc1)c1cnc2n1CCN(Cc1ccc(F)cc1)CC2	SNCA expr inh inconclusive, HEK293 tox 28µM, NIH3T3 tox inconclusive
O=C(Cc1c[nH]c2ncc(-c3cccnc3)cc12)NCCc1ccccc1	HEK293 tox inconclusive, NIH3T3 tox 22µM
Cc1nc(S(=O)(=O)N2CCC(Cc3noc(-c4ccccc4)n3)C2)cn1C (configuration not stated)	none
CC(C)CNC(=O)c1ccc2oc(-c3ccnc(Cl)c3)nc2c1	HEK293 tox 89µM, NIH3T3 tox inconclusive (no result: FLuc inh)
COc1cccc(-c2cc(C(=O)Nc3cccc(C(F)(F)F)c3)c3cnn(C)c3n2)c1	HEK293 tox 32µM, NIH3T3 tox inconclusive (no result: SNCA expr inh, FLuc inh, HEK293 viab)
CSc1ccc(-c2cccc(C(=O)NCC(=O)N3CCCCC3)c2)cc1	HEK293 tox inconclusive, NIH3T3 tox inconclusive (no result: FLuc inh)
CC(C)C(=O)N1CCCCCNC(=O)[C@@H]2CCCC[C@@H]21	none
COCc1ccc2c(c1)c(OC(C)(C)C(=O)Nc1cccnc1)nn2Cc1cccnc1	NIH3T3 tox inconclusive
O=C(Cc1cccc(F)c1)N1CC(Oc2cccc(-c3nc(-c4ccccc4)no3)c2)C1	HEK293 tox inconclusive, HEK293 viab inconclusive, NIH3T3 tox 35µM (no result: FLuc inh)
Cn1cc(CN2CCN3CCCC3C2)c(-c2ccc(C3CCCCC3)cc2)n1 (configuration not stated)	FLuc inh inconclusive, HEK293 tox 25µM, NIH3T3 tox inconclusive
COCc1ccc2c(c1)c(OC(C)(C)C(=O)N1CCOCC1)nn2Cc1cccnc1	NIH3T3 tox 32µM
O=C(c1ccc2[nH]ccc2c1)N1CCN(C(=O)c2nnn3c2COC(c2ccccc2)C3)CC1 (configuration not stated)	HEK293 tox 79µM
CN1c2cc(C(=O)N3CCN(c4ccccc4F)CC3)ccc2C(=O)N2CCCCCC21 (configuration not stated)	SNCA expr inh inconclusive, HEK293 tox inconclusive, NIH3T3 tox inconclusive
O=C(c1c(F)cccc1Cl)N1CCC(n2cnnc2C2CC2)CC1	none (no result: FLuc inh)
CCc1ccc(C2=CC(c3cccc(OC)c3OC)n3c(nc4ccccc43)N2)cc1 (configuration not stated)	none (no result: FLuc inh, HEK293 tox, NIH3T3 tox)
O=C(NC[C@H]1Cn2c(-c3cccc(Cl)c3)cnc2CO1)Nc1ccccc1	HEK293 tox 100µM, NIH3T3 tox inconclusive
O=C(NCCc1ccccc1)N1CCC(Oc2ccc(-c3noc(C4CC4)n3)cc2)C1 (configuration not stated)	FLuc inh inconclusive, HEK293 tox inconclusive, HEK293 viab inconclusive, NIH3T3 tox inconclusive
Cc1ccc(C(=O)N2CCc3nc(C(C)C)nc(-c4ccc(Cl)cc4)c3C2)cc1	HEK293 tox inconclusive, NIH3T3 tox inconclusive (no result: FLuc inh)
O=C1CC(c2noc(-c3cc(F)cc(F)c3)n2)CN1c1ccc(F)cc1 (configuration not stated)	HEK293 tox inconclusive, NIH3T3 tox inconclusive
COc1cccc(N2CC(C(=O)NCc3cccc(F)c3)NC2=O)c1 (configuration not stated)	HEK293 tox inconclusive
COc1ccc(Nc2ccnc(N3CCCC(C(=O)NCc4cccc(Cl)c4)C3)n2)cc1 (configuration not stated)	HEK293 tox inconclusive, HEK293 viab inconclusive, NIH3T3 tox inconclusive (no result: FLuc inh)
Cn1ncc2c(C(=O)NCc3cccnc3)cc(-c3ccc(C(F)(F)F)cc3)nc21	HEK293 tox inconclusive, NIH3T3 tox inconclusive (no result: SNCA expr inh, FLuc inh, HEK293 viab)
COc1ccccc1OCC(=O)Nc1nc2c(s1)CC(C)CC2 (configuration not stated)	none (no result: FLuc inh, HEK293 tox, NIH3T3 tox)
COc1cc2c(cc1-c1cccc(C(F)(F)F)c1)OCC(C)(C)CC2CO (configuration not stated)	HEK293 tox 32µM, NIH3T3 tox 28µM (no result: SNCA expr inh, FLuc inh, HEK293 viab)
Cc1nn(-c2ccccc2)c2c1C(C(C)C)N(C1CCCN(C(=O)C3CC3)C1)C2=O (configuration not stated)	HEK293 tox 28µM, NIH3T3 tox inconclusive (no result: SNCA expr inh, FLuc inh, HEK293 viab)
COc1ccc(-c2cc(N3CCC(NC(=O)CCc4ccccc4OC)CC3)n[nH]2)cc1	HEK293 tox inconclusive, NIH3T3 tox inconclusive
O=C(NCCc1ccccc1)c1c[nH]c2ncccc12	FLuc inh 20µM
C[C@@H]1CN(C(=O)Cc2cccnc2)C[C@H]1c1nc(-c2ccncc2)no1	none
Cc1ccc(NC(=O)Cn2ccn3nc4c(c3c2=O)CC(C)CC4)cc1 (configuration not stated)	HEK293 tox inconclusive, NIH3T3 tox inconclusive
COc1ccccc1CN1CCNc2cc(Nc3ccccc3)ncc2C1	SNCA expr inh inconclusive, FLuc inh inconclusive, HEK293 tox 35µM, HEK293 viab inconclusive, NIH3T3 tox 35µM
O=C1CC2(CCN(S(=O)(=O)c3cccs3)CC2)Oc2cc(Cl)ccc21	HEK293 tox inconclusive, NIH3T3 tox inconclusive
Cc1cccc2nc(C(=O)N3CCn4nc(Cc5ccccc5)cc4C3)cn12	HEK293 tox 45µM, NIH3T3 tox inconclusive
COc1ccccc1C(=O)N1CCCCC1c1noc(COc2ccc(C)cc2)n1 (configuration not stated)	HEK293 tox inconclusive, NIH3T3 tox inconclusive
COc1cccc(C(=O)N2CCN(c3ccc4ncc(-c5cccc(C(F)(F)F)c5)n4n3)CC2)c1	HEK293 tox inconclusive, NIH3T3 tox 11µM (no result: SNCA expr inh, FLuc inh, HEK293 viab)
O=C(Cc1c[nH]c2ncc(-c3ccccc3)cc12)N1CCN(c2ccccn2)CC1	FLuc inh inconclusive, HEK293 tox inconclusive, NIH3T3 tox inconclusive
Cc1cccc(C)c1NC(=O)Cn1c(=O)n(Cc2ccc(C(=O)NCc3ccco3)cc2)c(=O)c2sccc21	SNCA expr inh inconclusive (no result: FLuc inh, HEK293 tox, NIH3T3 tox)
CSc1ccc(-c2cccc(CN3CCC(NC(=O)c4ccccc4Cl)CC3)c2)cc1	HEK293 tox 40µM, NIH3T3 tox inconclusive (no result: SNCA expr inh, FLuc inh, HEK293 viab)
O=C1COc2ccc(Nc3ccc(Cl)cc3)nc2CN1Cc1nc2ccccc2s1	SNCA expr inh inconclusive, HEK293 tox 32µM, HEK293 viab 32µM, NIH3T3 tox 40µM
